# The full ranking holds about 33,000 sequences; the median of “E-score (-0.5 to 0.5)” is about -0.01, and the highest 2% start at about 0.26. Many of the other results were omitted from the sample, so the highest values are more common in it than they were.
# Molecular target: Ste12 (UniProt P13574)
# Test: PBM E-score (8-mer binding enrichment) (E-score (-0.5 to 0.5)); higher = stronger / more preferred TF binding
# Conditions: protein concentration: 200 nM; construct: GST-DNA-binding domain
# Description: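 Universal 'all 10-mer' protein binding microarrays (Agilent AMADID 015681) probed with GST-tagged S. cerevisiae TFs (full-length or DBD) made by in vitro transcription/translation (PURExpress), about 100-200 nM. Bound TF was detected with fluorescent anti-GST. Each ungapped 8-mer (which stands for itself and its reverse complement) is scored by the PBM enrichment score (E-score), a modified Wilcoxon-Mann-Whitney statistic from -0.5 to +0.5, computed with the Universal PBM Analysis Suite. Scale: above 0.35 generally sequence-specific binding.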
# Sequence of UniProt P13574 (P13574 whole entry): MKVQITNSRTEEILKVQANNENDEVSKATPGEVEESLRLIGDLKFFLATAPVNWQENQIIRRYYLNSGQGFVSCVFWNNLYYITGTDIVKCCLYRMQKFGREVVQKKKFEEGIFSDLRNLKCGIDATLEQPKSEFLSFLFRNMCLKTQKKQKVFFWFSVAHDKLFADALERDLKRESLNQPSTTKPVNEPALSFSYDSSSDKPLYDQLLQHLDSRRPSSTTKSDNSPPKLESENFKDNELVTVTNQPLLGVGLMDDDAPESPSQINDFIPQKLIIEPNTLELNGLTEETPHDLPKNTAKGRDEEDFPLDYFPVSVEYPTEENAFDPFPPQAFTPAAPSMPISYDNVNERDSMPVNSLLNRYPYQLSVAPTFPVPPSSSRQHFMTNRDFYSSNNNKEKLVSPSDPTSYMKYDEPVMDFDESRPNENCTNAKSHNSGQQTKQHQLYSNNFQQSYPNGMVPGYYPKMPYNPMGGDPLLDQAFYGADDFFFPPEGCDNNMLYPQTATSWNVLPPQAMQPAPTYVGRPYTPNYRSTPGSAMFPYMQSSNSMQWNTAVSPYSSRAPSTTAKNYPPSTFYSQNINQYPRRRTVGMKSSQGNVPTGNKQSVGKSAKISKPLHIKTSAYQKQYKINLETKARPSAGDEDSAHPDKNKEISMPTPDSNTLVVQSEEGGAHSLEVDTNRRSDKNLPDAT
row,Sequence,PBM E-score
1,TAATGAAA,0.155
2,CCCCTCCG,0.171
3,ATTGCGAG,0.127
4,AATTTAAT,0.159
5,CACTGTTA,-0.0596
6,AGAAAAGC,0.127
7,AAAATTAA,0.134
8,CAAAGTAA,0.125
9,AAAAATCC,0.178
10,GTCTTATA,0.0618
11,ATTTTAAA,0.348
12,CCTTGAAA,0.21
13,CGACAGAC,-0.00066
14,ATAATATA,0.301
15,GGAAGGGA,-0.106
16,CCGTTGCA,0.0898
17,GAGGGCCA,0.0172
18,GCGTTTCC,0.0828
19,ATATGAAA,0.346
20,ATACACAG,-0.054
21,ACAAAAAT,0.288
22,AATTAGTC,0.218
23,GATCGATA,0.0823
24,ATTTTAAC,0.19
25,AAGGTTCG,-0.185

row,Sequence,PBM E-score
1,TAGTGACA,-0.0814
2,AGGATTGC,-0.025
3,CTTTAAAA,0.266
4,GGGTTTAA,0.215
5,TTTATAAA,0.271
6,AATACAAC,0.157
7,CATTTTAA,0.27
8,AAGCCTTG,-0.00117
9,ATCGCGCG,0.0537
10,TGTTTTAA,0.364
11,CAGTGGGC,-0.199
12,CGCCCACC,0.139
13,ACAAATTG,0.177
14,GCCTCCCA,-0.104
15,CGGCCCGA,0.078
16,CTTGGCTA,0.0252
17,CGATCTCC,-0.108
18,CGCCGCCC,0.239
19,CAGCAGCC,-0.0193
20,CTCCCCTC,0.28
21,CTGCAAGC,-0.141
22,CTTCTAAC,-0.0172
23,AATATTAT,0.24
24,GAGTTTGA,0.0997
25,TACTTCAA,0.0645

row,Sequence,PBM E-score
1,GTCCAAAA,0.123
2,GCGTTTTA,0.352
3,GTATTTCA,0.1
4,CTCATTAA,0.111
5,CTTTAATA,0.209
6,ATGAAAAT,0.166
7,AGGTTACT,0.0862
8,CCTTTTCA,-0.0167
9,AAAAATAG,0.24
10,ACAGTTTG,0.016
11,GAACCGGA,-0.0365
12,CTTATTTA,0.171
13,GACCTCAC,-0.15
14,CGCCAAAA,0.227
15,TGAAAACA,0.162
16,GGTTTCAC,0.386
17,ACGACTAT,-0.0677
18,AAGTAAAC,0.0949
19,CTTGTTTA,0.0423
20,GGTTTAAA,0.211
21,CGTATACA,0.306
22,GCCGCGGA,0.0303
23,ATGTCTCC,-0.0509
24,GCCACAGC,-0.299
25,CGGCGAGA,-0.167

row,Sequence,PBM E-score
1,CGAATGAA,0.084
2,CCAACCGA,0.0461
3,ATATACAT,0.00017
4,AAAACAAA,0.293
5,AATATAAA,0.306
6,ATATTTCA,0.139
7,ACACAAAA,0.26
8,CGATAGTC,-0.186
9,GCCAAATA,0.101
10,TGAAACAA,0.493
11,AGGTTGGA,0.114
12,ATCCGAAT,0.192
13,ACCAATTA,0.199
14,GTGAACGA,0.047
15,CCTCGTTA,0.049
16,CACCATCG,-0.197
17,CTCAACGA,-0.137
18,CAAACTAA,0.265
19,GGATGCGA,-0.201
20,GTGCAAGA,-0.145
21,CAAAAACC,0.128
22,GCAAGGGA,-0.0936
23,AAGAGCTT,-0.0673
24,AAAAGTAT,0.178
25,CTAGATCA,-0.22

row,Sequence,PBM E-score
1,ACTGAAAG,0.175
2,CAGGTCCC,-0.104
3,GATACAAA,0.134
4,CGTTTCGC,0.296
5,ACAAAGAT,0.0339
6,CCTTATTA,0.187
7,AAAAAGAT,0.271
8,GCCCCGCC,0.33
9,GTTTATTA,0.304
10,CACTCCCA,0.0996
11,CGAAACAG,0.244
12,GCCTAAGC,-0.358
13,ATTTCACA,0.205
14,AACATAGA,0.287
15,GAATTTCA,-0.0538
16,TCCTCCCA,-0.0691
17,AGACGCGG,0.0721
18,CCGCACCC,0.222
19,CGCGCGCG,0.262
20,AAAGAAAA,0.351
21,CGCAATCA,0.0872
22,CCTATTCC,0.0843
23,CCTCCCAA,-0.136
24,AAATATAT,0.273
25,CGGATAAA,0.149

row,Sequence,PBM E-score
1,ACAAAAAC,0.201
2,TAATAAAA,0.225
3,AGTTCGAC,-0.147
4,AAACAAAT,0.28
5,ACTTACCT,-0.0503
6,ATGATACC,0.0159
7,AATTTTGG,0.104
8,CTACCACC,-0.102
9,AGGCGAAG,-0.178
10,CGGTAGAA,-0.142
11,GTTTCATA,0.481
12,ATATTCAT,0.227
13,ACTGCAAT,0.109
14,CCCCTCCC,0.365
15,GGGAAAAA,0.272
16,GGAACTAC,-0.105
17,AAATAAAT,0.169
18,GTCTGAAC,0.114
19,TCGAAACA,0.395
20,AAAATTTT,0.311
21,CGTCGCCC,-0.121
22,ACTGGTTG,0.0694
23,CTAGTTGA,0.175
24,CCGTTAAG,-0.177
25,CCGAAAAA,0.269

row,Sequence,PBM E-score
1,AGTTTTAA,0.212
2,AGGGGCGC,0.0204
3,ATAACCAG,-0.0264
4,AGTCTGCA,-0.122
5,CTCAAAAA,0.178
6,GCGGAAAA,0.253
7,ATTTTAAG,0.161
8,CTTCTGCC,-0.122
9,ATCTCAAA,0.27
10,ATCCGAAA,0.185
11,ACCTGTCG,0.00512
12,GCTGGCCA,-0.00597
13,GAAACGAA,0.367
14,TAAAAGCA,0.172
15,AGCTAGTC,-0.133
16,ACCCGCCG,0.137
17,ATTTTTAA,0.28
18,CAAACAGA,0.12
19,ACTTTAAA,0.275
20,GGGGTGGA,0.00832
21,CTTTATAA,0.153
22,GACTCTAA,0.115
23,GGCAGCCC,-0.142
24,CGTTTCAG,0.482
25,AGGGTGGG,0.35
